# Compound activity as filed in PubChem.
# KCNQ2 enhance: enhances the rat KCNQ2 potassium channel; O88943; CHO-K1 KCNQ2, FluxOR thallium flux fluorescence; active compounds read high; B-score at 10 µM; hit rate 0.54% among 310,000;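 active = fluorescence ratio B-score at least 3 SD of library B-scores, with initial fluorescence B-score within 3 of them, cut at about 5.3 in these data; same plate scores as AID 2156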;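 also: B-score of peak minus minimum over baseline fluorescence ratio after K+ and Tl+ stimulus; positive B-score means potentiation of KCNQ2 with more thallium influx and brighter signal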
# KCNQ2 block: KCNQ2 (rat) channel inhibition; O88943; CHO-K1 KCNQ2, FluxOR thallium flux, 20 min; active compounds read low; B-score at 10 µM; hit rate 1.1% among 310,000;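 active = fluorescence ratio B-score at most minus 3 library SDs, with starting brightness B-score within 2 library SDs, cut at about -5.5 in these data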
# Kir21 confirm: confirmation of mouse Kir2.1 potassium channel inhibitors. shares compounds with KCNQ2 enhance. Kir2.1-expressing cells, FluxOR thallium flux fluorescence; active compounds read low. Tl flux remaining, % of negative control (active compounds read low), % at 10 µM. hit rate 41% among 2,300. AID 2032;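 active = Primary-screen hit whose thallium flux fell at least 3 control SD below untreated wells in both duplicates, with normal baseline fluorescence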;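 also: 0% = blank wells without stimulus and 100% = stimulated no-compound controls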
# Target sequence (P35561 whole entry, looked up): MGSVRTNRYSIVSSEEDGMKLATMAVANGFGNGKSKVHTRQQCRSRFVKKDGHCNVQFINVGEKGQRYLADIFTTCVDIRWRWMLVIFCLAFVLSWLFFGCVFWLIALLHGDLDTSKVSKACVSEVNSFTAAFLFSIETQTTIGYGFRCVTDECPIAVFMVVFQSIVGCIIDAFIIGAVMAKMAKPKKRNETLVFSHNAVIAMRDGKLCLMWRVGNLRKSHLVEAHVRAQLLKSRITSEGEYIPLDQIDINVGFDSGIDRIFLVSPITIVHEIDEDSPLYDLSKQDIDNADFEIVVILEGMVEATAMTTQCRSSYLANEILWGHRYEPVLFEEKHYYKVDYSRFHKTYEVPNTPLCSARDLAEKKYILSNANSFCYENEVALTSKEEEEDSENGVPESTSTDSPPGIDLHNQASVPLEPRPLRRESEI
# HEK293 Tl flux: alters thallium flux in parental HEK293 cells, Kir2.1 counter-screen; AID 2105; hit rate 19% among 2,300; shares compounds with KCNQ2 enhance; FluxOR signal as % of negative control (100 = no effect), % at 10 µM; FluxOR thallium flux fluorescence; 0% = unstimulated blank wells;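 active = dye signal at least 3 control SD above or below untreated wells in both duplicates, raw fluorescence within 3, either direction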;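 also: percent is based on the flux ratio of peak minus minimum fluorescence over baseline F0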
# CHO-K1 ctr: parental CHO-K1 activity in KCNQ2 potentiator counter-screen; shares compounds with KCNQ2 enhance; parental CHO-K1 cells, FluxOR thallium flux fluorescence; zero = vehicle mean+3SD, 100% = vehicle-minus-blank window; activity increase over 3SD of controls, % at 10 µM; hit rate 43% among 1,200; AID 2282;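 active = signal rise of at least 3 SD above the untreated control mean, in both duplicate wells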;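 also: counter screen of KCNQ2 potentiator hits so any rise reflects channel-independent effects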
# KCNQ1 sel pot: human KCNQ1 counter-target activity of KCNQ2 potentiators; shares compounds with KCNQ2 enhance; CHO KCNQ1 stable, FluxOR thallium flux fluorescence; beyond 3SD, as % of vehicle-control signal; hit rate 28% among 1,200; activation over 3SD threshold, % at 10 µM;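 active = fluorescence ratio rise of at least 3 SD of vehicle wells above their mean, in both replicate wells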;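 also: 0% = vehicle mean plus 3 SD and 100% = vehicle minus unstimulated blank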
# KCNQ2 pot confirm: confirmation of rat KCNQ2 potassium channel potentiators | shares compounds with KCNQ2 enhance | potentiation, less the hit threshold, % at 10 µM | AID 2287 | CHO-KCNQ2 cells, FluxOR thallium flux fluorescence | hit rate 68% among 1,200;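 active = fluorescence ratio rising 3 SD or more over the vehicle control mean in both replicates, plus primary screen hit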;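 also: peak minus minimum thallium fluorescence divided by baseline after K/Tl stimulus; 0% = vehicle mean plus 3 SD and 100% = vehicle minus unstimulated blank difference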
# Kir2-1 sel: mouse Kir2.1 off-target activity of KCNQ2 potentiators; shares compounds with KCNQ2 enhance; hit rate 2% among 1,200; HEK293 Kir2.1, FluxOR thallium flux fluorescence; activity over 3SD threshold, % at 10 µM;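 active = fluorescence ratio rise of at least 3 SD above the vehicle-control mean, seen in both replicates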;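 also: 0% = vehicle mean plus 3 SD and 100% = vehicle minus no-stimulus blank window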
# KCNQ2 W236L MoA: rat KCNQ2 W236L mutant potentiation by KCNQ2 potentiators; shares compounds with KCNQ2 enhance; CHO KCNQ2-W236L, automated patch clamp current; current increase over 3SD of negative controls (%), active compounds read high, % at 25 µM; hit rate 10% among 940; AID 2558;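 active = current increase at least 3 SD of the untreated controls above them in both duplicate recordings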
# * marks the source's active call; other numbers are inactive results; i = inactive; · = no result shown. Shown are actives, neighbours in structure and some others; about 1.6% of the full set was active somewhere.
SMILES,KCNQ2 enhance,KCNQ2 block,Kir21 confirm,HEK293 Tl flux,others
CC(C)NC(=O)COc1ccc(S(=O)(=O)N(C)Cc2ccccc2)cc1,0.77,i,·,·,
COc1ccc(CN(C)CC(O)COc2ccc(-c3ccccc3)cc2)cc1OC (stereo not drawn),0.56,i,·,·,
COCCCN(CC(=O)Nc1ccc(N2CCOCC2)cc1)S(=O)(=O)c1ccccc1,3.27,i,·,·,
CCc1cccc(C)c1NC(=O)CN1CCN(S(=O)(=O)c2ccc(C(C)(C)C)cc2)CC1,5.32*,i,i,i,CHO-K1 ctr=63.4*;KCNQ1 sel pot=-9.1;KCNQ2 pot confirm=-19.1;Kir2-1 sel=-35.5
CCCn1cc(CN2CCc3ccc(NC(=O)C4CCCO4)cc3C2)c(C)n1 (stereo not drawn),1.14,i,·,·,
Oc1ccc(C2=NN(c3ccccc3)C(c3ccc(F)cc3)C2)cc1 (stereo not drawn),12.3*,i,i,i,CHO-K1 ctr=3.9*;KCNQ1 sel pot=-13.8;KCNQ2 pot confirm=-16.5;Kir2-1 sel=-25.4
CCCc1cc(=O)oc2cc(C)cc(OC(C)C(=O)N[C@@H](Cc3c[nH]c4ccccc34)C(=O)O)c12 (stereo partly drawn),9.69*,i,i,i,CHO-K1 ctr=2.7*;KCNQ1 sel pot=-20.9;KCNQ2 pot confirm=-25.1;Kir2-1 sel=-32.0
COc1ccc(CNC(=O)c2ccc3c(c2)NC(=O)C(C)S3)cc1 (stereo not drawn),·,i,·,·,
COC(=O)c1nc(NC(=S)NC(=O)c2cccs2)sc1C,5.79*,i,i,140.5%*,CHO-K1 ctr=5.0*;KCNQ1 sel pot=-29.9;KCNQ2 pot confirm=-1.6;Kir2-1 sel=-36.8;KCNQ2 W236L MoA=i
Cc1sc2cc3c(c(C(=O)c4ccccc4)[n+]2c1C)-c1cccc2cccc-3c12,-8.22,-8.22*,27.0%*,63.5%*,
CN(C)CCCN1c2ccccc2CCc2ccc(Cl)cc21,·,i,41.0%*,i,
COC(=O)[C@@H]1Cc2c([nH]c3ccccc23)C(C)(C)N1C(=O)CCl,0.3,i,·,·,
CN(CC(=O)NCCc1ccc(F)cc1)Cc1cccc(Cl)c1,·,i,45.0%*,i,
COc1c(Cl)cccc1-c1cn2ccc(C)cc2n1,·,i,·,·,
O=C(NC(=S)Nc1sc2c(c1C(=O)O)CCCC2)c1ccccc1,3.12,i,·,·,
CCCCC(OC(=O)CN1C(=O)COc2ccccc21)C(=O)NC1CCCCC1 (stereo not drawn),·,i,·,·,
O=C(CN1CCN(c2ccc(Cl)cc2)CC1)Nc1cccc(F)c1,·,i,·,·,
CC(=O)c1ccc(S(=O)(=O)NC2CC(=O)N(c3ccc(C)c(C)c3)C2)cc1 (stereo not drawn),·,i,·,·,
O=C(CNCC1CCCCC1)Nc1ccc(OC(F)(F)F)cc1,15.2*,i,i,i,CHO-K1 ctr=0.6*;KCNQ1 sel pot=-16.9;KCNQ2 pot confirm=35.0*;Kir2-1 sel=-33.6;KCNQ2 W236L MoA=i
COc1ccc(CCNC(=O)COc2ccc(N(C)S(=O)(=O)c3ccc(Cl)cc3)cc2)cc1,-6.47,-6.47*,i,i,
CSc1ccc(S(=O)(=O)NC(C)c2ccccc2)cc1 (stereo not drawn),1.16,i,42.5%*,i,
Cc1ccc(N2NC(=O)/C(=C\c3cc4c(cc3[N+](=O)[O-])OCO4)C2=O)cc1C,·,i,75.5%*,i,
O=C(O)c1cccc(NC2=C(Cl)C(=O)c3ccccc3C2=O)c1,-7.64,-7.64*,37.5%*,i,
CCOc1ccccc1CNc1nnnn1C,0.52,i,·,·,
COc1cccc(NC(=O)C(C)SCc2ccccc2)c1 (stereo not drawn),0.63,i,·,·,
SMILES,KCNQ2 enhance,KCNQ2 block,Kir21 confirm,HEK293 Tl flux,others
CN(C)c1ccc(CNC(=O)CCS(=O)(=O)c2ccc3c(c2)n(C)c(=O)c(=O)n3C)cc1,2.44,i,·,·,
CC(=O)c1ccc(NC(=O)COC(=O)c2ccccc2Nc2ccccc2)cc1,·,i,·,·,
O=C(N/N=C/c1ccccn1)c1cc(C2CC2)nc2ccccc12,·,i,·,·,
CCSc1nc2sc3c(c2c(=O)[nH]1)CC(C)(CC)OC3 (stereo not drawn),·,i,·,·,
COC(=O)C1CCN(C(=O)CC(NC(=O)C(F)(F)F)c2cccs2)CC1 (stereo not drawn),·,i,·,·,
COc1ccc(CN2CCN(Cc3cc4ccccc4o3)CC2CCO)c(F)c1 (stereo not drawn),·,i,·,·,
NC(=O)c1ccc(/C(N)=N/S(=O)(=O)c2cc(C(F)(F)F)cc(C(F)(F)F)c2)cc1,1.46,i,·,·,
O=C(CSc1ccccc1C(=O)O)c1ccc(Cl)cc1,1.01,i,·,·,
COc1ccccc1-n1cc(CN2CCN(CC=C(C)C)C(CCO)C2)cn1 (stereo not drawn),2.03,i,·,·,
COc1ccc(S(=O)(=O)Nc2cc(Cl)ccc2OC)cc1,·,i,·,·,
NNC(=O)c1ccc(COc2ccc3ccccc3c2)o1,1.23,i,·,·,
CC1(C)CC(n2c(=S)[nH]c3ccccc3c2=O)CCO1 (stereo not drawn),0.74,i,·,·,
Cc1ccc(N=Nc2ccc(O)c3ncccc23)cc1,8.3*,i,i,i,CHO-K1 ctr=-11.7;KCNQ1 sel pot=27.0*;KCNQ2 pot confirm=13.0*;Kir2-1 sel=-35.0;KCNQ2 W236L MoA=i
O=C(c1ccccn1)N1N=C2/C(=C/c3ccccc3)CCCC2C1c1ccccc1 (stereo not drawn),·,i,·,·,
COc1ccc(NC(=O)Cn2cnc3sc(C)c(S(=O)(=O)N4CCOCC4)c3c2=O)c(OC)c1,0.95,i,·,·,
N=c1n(Cc2ccc(Cl)cc2)c2ccccc2n1CC(O)COc1ccccc1 (stereo not drawn),·,i,·,·,
CCCCCCOC(=O)C[N+](C)(C)CCOC1CC2CCC1(C)C2(C)C (stereo not drawn),·,i,24.5%*,i,
Clc1ccc2nc(-c3ccc(Cl)nc3)[nH]c2c1,6.9*,i,i,i,CHO-K1 ctr=-6.8;KCNQ1 sel pot=56.6*;KCNQ2 pot confirm=5.7*;Kir2-1 sel=-16.7;KCNQ2 W236L MoA=3.5%*
CN(C)c1ccc(N2C(=NC(=O)c3ccccc3)SC3CS(=O)(=O)CC32)cc1 (stereo not drawn),·,i,·,·,
CCc1c(C(=O)N2CCCN(C)CC2)csc1C,0.08,i,·,·,
COc1ccc(CCNC(=O)CCC(=O)Nc2ccccc2[N+](=O)[O-])cc1OC,·,i,·,·,
CO/N=C(\CCC(=O)O)c1cccs1,1.15,i,·,·,
COc1ccc(OC)c(S(=O)(=O)N2CCN(CC(O)COc3ccccc3)CC2)c1 (stereo not drawn),1.68,i,·,·,
COC(=O)[C@H]1C[C@@H]1[C@H](N)c1ccccc1,0.63,i,·,·,
COCCCNC(=S)N1CCN(c2nc(-c3ccccc3)cs2)CC1,0.5,i,·,·,
CCN(CC)S(=O)(=O)c1ccc2[nH]cc(C(=O)NC3CC3)c(=O)c2c1,·,i,·,·,
